# Experimental data published in PubChem BioAssay (NCATS).
# Inconclusive results are not listed. Where a call stands in place of a potency, no number is given. Activity calls are given as the source filed them. Calls follow the shape of the full dose curve; tested in HEK293 reporter line.
# Assay: qHTS for Inhibitors of the Functional Ribonucleoprotein Complex (vRNP) of Lymphocytic Choriomeningitis Arenaviruses (LCMV): Viability assay - alamar blue signal for LCMV Primary Screen (AID 1347085); also: nearly all actives have a fitted effect of over 80% in size
# Settings: alamar blue viability counter-screen, LCMV vRNP screen cells; series mostly up to 57.5 µM
row,SMILES,Potency
1,CC1(C)CC(=O)CC(C)(C)N1,inactive
2,CC(=O)O[C@@H]1CC2C(C)(C)C(=O)C=C[C@]2(C)C2CC[C@]3(C)C(=CC[C@H]3C3CO[C@@H](C(C)(C)O)[C@H](O)C3)[C@@]21C (stereo partly drawn),inactive
3,CCOC(=O)[C@H]1O[C@H]1C(=O)N[C@@H](CC(C)C)C(=O)NCCC(C)C,inactive
4,N#CC(=C(N)Sc1ccc(N)cc1)c1ccccc1C(F)(F)F,inactive
5,CC(C)=CCc1c(O)cc2c(c1O)C(=O)CC(c1ccccc1)O2 (stereo not drawn),inactive
6,C=CCCCCCCCCCCCC(O)CC(O)COC(C)=O (stereo not drawn),inactive
7,CCCCCCOC(=O)c1ccccc1,inactive
8,COC(=O)C1=CO[C@@H](C)[C@@H]2CN3CCc4c([nH]c5ccccc45)[C@@H]3C[C@H]12,inactive
9,OC[C@H]1O[C@@H](O[C@H]2[C@@H](O)[C@@](O)(CO)O[C@@H]2CO)[C@H](O)[C@@H](O)[C@@H]1O,inactive
10,CC1OC(OC2C(CO)OC(OCC3OC(OC(=O)[C@@]45CCC(C)(C)C[C@@H]4C4=CC[C@@H]6[C@@]7(C)CCC(OC8OCC(O)C(O)C8OC8OC(C)C(O)C(O)C8O)[C@@](C)(CO)C7CC[C@@]6(C)[C@]4(C)CC5)C(O)C(O)C3O)C(O)C2O)C(O)C(O)C1O (stereo partly drawn),inactive
11,CC(=O)c1c(O)cc(O)cc1O,inactive
12,CC(C)(O)C1CC[C@@]2(C)C3CCC4[C@@]5(C)CCCC(C)(C)C5C(O)C[C@]4(C)[C@]3(C)CC[C@@H]12 (stereo partly drawn),inactive
13,O=C(CCc1ccc(O)cc1)c1c(O)cc(O)cc1O[C@@H]1O[C@H](CO)[C@H](O)[C@H](O)[C@H]1O,inactive
